# High-throughput results (PubChem)
# TDP1 cell noCPT: qHTS for Inhibitors of human tyrosyl-DNA phosphodiesterase 1 (TDP1): qHTS in cells in absence of CPT; DT40 Tdp1-/- hTDP1 cells, no CPT, ATP luminescence, 48 h; 420,000 tested, 15% active; Potency, µM (doses to about 46.2 µM), for inactives: at the highest dose activity change, negative = growth inhibition, hits mostly inhibitors; AID 686978, 2013; further: nearly all actives have a fitted effect of over 55% in size
#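 Luminescent ATP content (CellTiter-Glo) served as the growth readout. Knockout chicken DT40 cells expressing human TDP1 were exposed to compounds without camptothecin for a minimum 48 hr at 37 °C.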
# TDP1 cell CPT: DT40-hTDP1 cell growth loss with CPT; chicken DT40 Tdp1-/-;hTDP1 cells + 20 nM CPT, ATP luminescence, 48 h; Potency, µM (titrated, usually from 46.2 µM), without a hit: at the top dose activity change, negative = growth inhibition, most hits filed as inhibitors; 420,000 tested, 12% active; AID 686979; further: nearly all actives have a fitted effect of over 55% in size
#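 Chicken DT40 Tdp1-/- cells stably complemented with human TDP1 were seeded at 400 cells/well in medium containing 20 nM camptothecin, exposed to pin-transferred compounds, and grown at 37 °C for at least 48 hr. Viability was read as ATP luminescence.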
# PLK1 PBD inh: PLK1 (human) polo-box domain binding inhibition; P53350; Plk1 PBD binding of FITC phosphopeptide, fluorescence polarization; AID 720504; Potency, µM, without a hit: max response, negative = inhibition, actives largely listed as inhibitors; 360,000 tested, 2.8% active; further: series mostly up to about 57 µM; nearly all actives have a fitted effect of over 65% in size
# VDR inh: blocks the human vitamin D receptor; Potency, µM, without a hit: max response, negative = inhibition, usual class: inhibitors; VDR-SRC2-3 peptide fluorescence polarization, 2 h; 400,000 tested, 0.93% active
#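 FP read-out; VDR + SRC2-3 coactivator peptide; 23 nl compound by pintool; 2 h RT incubation; reagents held at 4 deg C, protected from light.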
# TDP1 inh: TDP1 (human) enzyme inhibition; AID 485290; 350,000 tested, 0.28% active; Potency, µM (titrated, usually from 130 µM), for inactives: at the highest dose activity change, negative = inhibition, actives largely listed as inhibitors; recombinant TDP1, AlphaScreen DNA substrate cleavage; Q9NUW8; further: nearly all actives have a fitted effect of over 40% in size
# Target sequence (Q9NUW8 whole entry, looked up): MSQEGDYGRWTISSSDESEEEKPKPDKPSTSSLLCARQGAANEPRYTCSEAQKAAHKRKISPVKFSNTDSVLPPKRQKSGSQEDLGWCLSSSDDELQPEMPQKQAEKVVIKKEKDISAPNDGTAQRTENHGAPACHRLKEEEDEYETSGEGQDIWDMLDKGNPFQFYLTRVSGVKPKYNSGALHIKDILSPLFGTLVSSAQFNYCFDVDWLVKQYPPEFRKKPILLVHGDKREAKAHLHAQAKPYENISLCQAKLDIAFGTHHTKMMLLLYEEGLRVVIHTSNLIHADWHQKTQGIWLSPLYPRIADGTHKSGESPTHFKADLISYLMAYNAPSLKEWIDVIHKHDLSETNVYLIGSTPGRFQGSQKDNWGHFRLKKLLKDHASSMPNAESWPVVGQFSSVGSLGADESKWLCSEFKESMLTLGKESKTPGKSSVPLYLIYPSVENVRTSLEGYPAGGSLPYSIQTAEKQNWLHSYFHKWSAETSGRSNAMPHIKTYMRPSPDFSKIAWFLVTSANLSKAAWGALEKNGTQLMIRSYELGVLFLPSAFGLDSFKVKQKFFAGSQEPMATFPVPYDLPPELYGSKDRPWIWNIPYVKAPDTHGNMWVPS
#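 Enzyme-compound mixtures sat 15 min at room temperature, followed by a 5 min reaction with 15 nM final substrate and 10 min with AlphaScreen beads. Recombinant human Tdp1 was used at 1 nM final.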
# GCN5L2 inh: inhibitors of human GCN5L2 histone acetyltransferase; GCN5L2 HAT assay, ThioGlo1 CoA-SH fluorescence; 390,000 tested, 0.21% active; Q92830; AID 504327; Potency, µM (doses to about 58.9 µM), for the others: top-dose activity change, negative = inhibition, actives largely listed as inhibitors
#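 Titration-based screen in which CoA formation is detected via maleimide probe ThioGlo1 (50uM) turning fluorescent on thiol reaction; substrates H3(1-25) 75uM and acetyl-CoA 70uM, GCN5L2 20nM, 20 min incubation at room temperature.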
# * = called active by the depositor; ? = inconclusive; / = no result shown; [ ] = remark or other dose. An excerpt weighted towards active compounds, which were near 18% of everything screened. The call rests on the fitted dose curve; in most records, active means well fitted curve in the direction sought with a large enough effect; inconclusive means small, poorly fitted or top-dose-only effect, or another doubt; inactive means no such curve, though single readings can be large; an effect the other way counts as inactive or inconclusive. On the % scale 0 is the no-effect control and ±100 the full control effect; potency means the concentration at half of the fitted maximal effect.
SMILES,TDP1 cell noCPT,TDP1 cell CPT,PLK1 PBD inh,VDR inh,TDP1 inh,GCN5L2 inh
COc1ccc(C(O)c2ncc(-c3cccc(C(F)(F)F)c3)[nH]2)cc1F (stereo not drawn),?,16µM*,-4%,/,/,/
CCCCN(Cc1ccc(Cl)c(Cl)c1)c1ccc(Br)cn1,?,-3%,/,-4%,/,/
O=C(NNC(=O)c1cccnc1)Nc1ccc(Cl)c(Cl)c1,-22%,-14%,-6%,-6%,7%,-3%
O=c1c2ccccc2oc2cc(-c3ccc4[nH]ccc4c3)ccc12,2.1µM*,1.8µM*,-4%,8%,/,/
CCC(=O)NC(=S)Nc1ccc(-c2nc3ccc(C)cc3s2)cc1,?,21µM*,-14%,4%,-3%,2%
CN(C(=O)c1cc(-c2ccc3c(c2)OCO3)on1)c1ccccc1,3%,12%,-2%,-7%,4%,-5%
COc1cccc(NC(=O)c2ccc3c(O)c(S(=O)(=O)c4ccccc4)c(=O)[nH]c3c2)c1,?,23µM*,24µM*,?,2%,-6%
C[C@H]1CN([C@@H](C)CO)C(=O)CCCn2nncc2CO[C@@H]1CN(C)C(=O)NC1CCCCC1,15%,11%,-8%,/,/,/
CC1N=C(SCC(=O)c2ccc(F)cc2)N2C(C)N=C(SCC(=O)c3ccc(F)cc3)N12 (stereo not drawn),4.1µM*,4.1µM*,-12%,/,/,/
O=C(NCCN1CCN(C(=O)c2cccc(OC(F)F)c2)CC1)c1cccc(OC(F)F)c1,-6%,-9%,-9%,0%,0%,4%
CCOC(=O)C1CCCN(S(=O)(=O)c2cc3c4c(c2)CCC(=O)N4CCC3)C1 (stereo not drawn),21µM*,23µM*,-7%,-4%,0%,-1%
COc1ccc(C(C)=O)cc1CSc1nnc(-c2ccc(Cl)cc2)n1-c1ccccc1,13µM*,13µM*,-13%,-4%,10%,-9%
CC1CCN(C(CNS(=O)(=O)c2ccccc2)c2ccccc2)CC1 (stereo not drawn),?,-26%,-12%,-13%,0%[56.1 µM],1%
Cn1cnc2cc(NCc3ccccc3O)ccc21,5%,8%,-2%,-5%,7%,-1%
CCOc1ccc(CN2C(=O)c3ccccc3Sc3ccc(C(=O)NCc4ccc(C)cc4)cc32)cc1,-21%,8%,/,-13%,2%,-10%
COc1ccc(-c2nc3cc(NC(=O)c4ccc(C)cc4)ccc3o2)cc1Cl,?,21µM*,/,-7%,1%[12.3 µM],19%
CC(=O)C1=CCC(c2cccs2)N(S(=O)(=O)c2ccc(C)cc2)C1 (stereo not drawn),?,?,-4%,/,/,/
CCCNc1ccc(C(=O)OCC)cc1[N+](=O)[O-],-23%,-9%,-14%,?,5%,4%
Cn1c(=O)c2[nH]c(Cc3cccc4ccccc34)nc2n(C)c1=O,16µM*,?,-5%,12%,/,/
Cc1ccc(Cl)c(OCCN2CCc3ccccc3C2)c1,23µM*,?,-11%,?,5%,0%
CN(CC(=O)Nc1ccc(F)cc1)C(=O)CSc1nnc(Cc2ccccc2)o1,-23%,?,2%,?,0%,-3%
CCOc1ccc(NC(C)=O)cc1[N+](=O)[O-],8%,14%,-4%,15%,2%,-1%
COc1cccc(NC(=S)NCc2cccs2)c1,?,?,-17%,4%,2%,4%
COc1ccccc1Cn1cnc2cccnc21,7%,-20%,?,-14%,2%,-2%
c1c[nH]c(CNc2ncnc3ccc(-c4ccc5c(c4)OCO5)cc23)n1,/,/,/,/,-19%,/
SMILES,TDP1 cell noCPT,TDP1 cell CPT,PLK1 PBD inh,VDR inh,TDP1 inh,GCN5L2 inh
COc1ccc(-n2nnnc2C2CCN(S(=O)(=O)c3ccc(C(C)(C)C)cc3)CC2)cc1,-25%,-6%,/,10%,7%,3%
CC(C)C1C(=O)N(Cc2cn(CCC3OCCCO3)nn2)CCS(=O)(=O)N1Cc1ccc(-c2ccc(Cl)nc2)cc1 (stereo not drawn),23µM*,?,-1%,/,/,/
COc1ccc(Cc2nnc(SCC(=O)N3CCCCC3)o2)cc1,23µM*,5%,?,-14%,5%,7%
CC(C)OCCCNC(=O)COCC(=O)Nc1ccc(OCCc2ccccc2)cc1,13µM*,18µM*,0%,-16%,/,-7%
O=c1[nH]c(NCc2ccco2)nnc1Cc1ccccc1Cl,4.1µM*,6.5µM*,-21%,-10%,3%,/
Cc1cc2c(cc1C)NC(c1c(C)n(C)n(-c3ccccc3)c1=O)C1=C(CC(C)(C)CC1=O)N2 (stereo not drawn),?,16µM*,-28%,-22%,7%,-5%
O=c1oc2ccccc2n1CSc1nc2ccccc2s1,13µM*,-27%,?,-4%,-2%,-7%
COc1ccc(NC(=O)c2sc3nc(N4CCOCC4)c4c(c3c2N)CCCC4)c(OC)c1,-6%,-4%,-6%,-10%,1%,-1%
CC(C)(C)c1ccc(OCCNCc2ccccc2)cc1,?,?,-4%,-4%,/,-3%
Cc1nc(SCC(=O)NC2(C#N)CCCC2)n(CC(C)C)c1C,?,-22%,-24%,0%,-5%,-6%
Cn1cccc1-c1cc2n(n1)CCC(=O)N2CC(=O)Nc1ccc(F)cc1Cl,0%,-9%,/,5%,9%,0%
COC(=O)[C@]12CCCCC=C1N(CCC1=CCCCC1)C(=O)[C@H](CC(=O)N1CCOCC1)C2,?,?,-2%,/,/,/
Cc1cc(C)n(CC(=O)NC2CCCCC2C)c(=O)c1C#N (stereo not drawn),2%,-6%,2%,5%,0%,3%
CCCN1CCc2c(sc3nc(SC)n(-c4ccccc4)c(=O)c23)C1,5.8µM*,6.5µM*,-20%,9%,/,-1%
NC(=O)COC(=O)c1cccc(S(=O)(=O)N2CCN(c3ccccc3)CC2)c1,?,-3%,-17%,-9%,?,-9%
